hcDAF12 agonist: activators of H. contortus DAF-12 nuclear receptor | HEK293 hcDAF-12 lit1-tk-luc reporter, luminescence; 0% DMSO, 100% Δ7-dafachronic acid | activation, % at 6.8 µM | hit rate 1.4% among 370,000;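 active = activation above the mean of all tested compounds plus 3 SD, cut at about 5.5% in these data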
DAX1 inh-1: blocks DAX1 repression of SF-1 activated StAR promoter. HEK293T StAR-luciferase reporter, SF-1/DAX-1 repression relief. inhibition, % at 6.8 µM. hit rate 1.1% among 370,000. AID 652010;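 active = inhibition above the mean over all tested compounds plus 3 SD, cut at about 3.6% in these data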;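 note: higher inhibition means more luminescence from relief of DAX-1 repression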
ssDAF-12 act: activators of S. stercoralis DAF-12 nuclear receptor | HEK293 ssDAF-12/GRIP1 lit1-tk-luc reporter, luminescence; % of 3 µM dafachronic acid response | activation, % at 6.8 µM | hit rate 1% among 370,000;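 active = activation above the mean over all tested compounds plus 3 SD, cut at about 0.9% in these data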
DAX1 inh-2: NR0B1 (DAX1) inhibition | HEK293 Gal4-DAX1 luciferase reporter, luminescence | inhibition, % at 6.75 µM | P51843 | AID 504766 | hit rate 0.99% among 340,000;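 active = inhibition above the mean over all tested compounds plus 3 SD, cut at about 4.2% in these data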;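 note: inhibition shows as a rise in luminescence from relieved DAX1 repression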
Target sequence (P51843 207-470 limits assumed): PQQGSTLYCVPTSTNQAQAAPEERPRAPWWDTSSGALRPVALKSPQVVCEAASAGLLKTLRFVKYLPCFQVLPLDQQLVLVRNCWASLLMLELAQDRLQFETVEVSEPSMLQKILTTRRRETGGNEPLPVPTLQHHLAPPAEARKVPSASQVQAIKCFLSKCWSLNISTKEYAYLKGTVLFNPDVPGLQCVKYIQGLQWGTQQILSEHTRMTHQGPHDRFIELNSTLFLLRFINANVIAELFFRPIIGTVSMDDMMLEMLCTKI
hgDAF-12 ag: hgDAF-12 agonism, primary luciferase screen; HEK293 GAL4-hgDAF12 UAS-luciferase reporter, agonist luminescence; normalized to butyrate control; activation, % at 6.8 µM; hit rate 1.8% among 370,000; AID 687014;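 active = activation above a cutoff set at the mean of all screened compounds plus 3 SD, cut at about 10% in these data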
Large screens that a line does not name were inactive. Only some compounds are listed: those with a hit (about 4.1% of all), similar ones and a draw of the others.

O=S1(=O)CCN2N=C(C3CC3)SC2=N1	DAX1 inh-2 6.2
Cc1ccc(OCC(=O)OCC(=O)NC2CCS(=O)(=O)C2)cc1C (centres undefined)	none
CC(C)CC(CO)N1CCN(C(=O)c2cccc(Cl)c2)CCC1=O (centres undefined)	none
Cc1ccccc1S(=O)(=O)Oc1ccc2ccc(O)cc2c1	none
COC(=O)CC1C(=O)NCCN1C(=O)c1cc(OC)c(OC)cc1OC (centres undefined)	none
Cn1c(=O)c2c(-c3ccccc3)n(-c3ccccc3S)cc2n(C)c1=O	none
Cc1ccc(CNC(=O)c2cc3c(=O)n(C)c4ccccc4c3n2C)cc1	DAX1 inh-2 5.6
O=C(CCc1ccccc1)NNC(=O)c1ccccc1Br	DAX1 inh-2 5.0
COc1ccc(NC(=O)CS(=O)CC(=O)Nc2cccnc2)cc1 (centres undefined)	none
CC1(C(=O)NS(=O)(=O)c2cccc(F)c2)CCN1C(=O)Cc1cccc2ccccc12 (centres undefined)	none (no result: DAX1 inh-2)
COc1ccc(NC(=O)NCCCN2CCN(c3ccc(F)cc3)CC2)cc1OC	none (no result: DAX1 inh-2)
O=C(NCCC(=O)N1CCN(c2ccccc2F)CC1)c1ccco1	DAX1 inh-1 3.7
O=C1c2ccccc2C(c2nnnn2-c2ccc3ccccc3c2)N1C1CC1 (centres undefined)	none (no result: DAX1 inh-2)
CC(C)[C@H](N)C(=O)N[C@@H](Cc1ccccc1)C(=O)N1CCC2CCN(S(=O)(=O)c3ccccc3)CC21 (some centres undefined)	none (no result: DAX1 inh-2)
CSc1nsc(SCC(=O)NC2CCCCC2)n1	hcDAF12 agonist 5.6
CSc1nc2ccc(NC(=O)C3=NNC(=O)CC3)cc2s1	hcDAF12 agonist 5.6
CCSc1nnc(SCC(=O)NC2CCCCC2)s1	none
O=C(Nc1ccc(C(F)(F)F)cc1)OC1CCC12CCC(c1ccccc1)CC2 (centres undefined)	none (no result: DAX1 inh-2)
CN=c1scc(-c2ccco2)n1/N=C/c1ccc(O)c(O)c1	hcDAF12 agonist 8.4, hgDAF-12 ag 17
Cc1ccnc(NC(=O)CNC(=O)c2ccc(C)s2)c1	DAX1 inh-1 4.0
Clc1cncc(Cl)c1N/N=C/c1ccccc1	none
COc1ccc2[nH]c(C(=O)O)c(NC(=O)c3cc(OC)c(OC)c(OC)c3)c2c1	none
CCCC(=O)Nc1nc2nc(-c3ccccc3)cc(-c3ccccc3)n2n1	none
CCOC(=O)Cn1nc(-c2ccccc2)c2cnc3ccc(C)cc3c21	hcDAF12 agonist 6.3
CCOC(=O)c1cc2c(nc1N)CCCC2	none
COc1ccc2cc3cc(C(=O)NCCCN4CCc5ccccc5C4)sc3nc2c1	none
CSc1ccccc1NC(=O)COC(=O)c1c[nH]c(=O)[nH]c1=O	DAX1 inh-2 5.5
C=CCn1c(SCC(=O)N2CCCC2)nc2c([nH]c3ccccc32)c1=O	hcDAF12 agonist 6.3, ssDAF-12 act 1.0
Cc1ccc(COn2c(-c3ccc(Cl)cc3)nc3ccc([N+](=O)[O-])cc32)cc1	ssDAF-12 act 1.1, DAX1 inh-2 4.7
CC(C)C(C#CC1CC1)NCc1ccc2c(c1)OCO2 (centres undefined)	none (no result: DAX1 inh-2)
COC(=O)c1sc(=S)n(Cc2ccccc2)c1C	DAX1 inh-2 12.4
O=C(NCCN1CCC(n2c(=O)[nH]c3ccccc32)CC1)c1cccc(Cl)c1	hgDAF-12 ag 19 (no result: DAX1 inh-2)
CC(C)C[C@@H]1COc2cc(Br)ccc2S(=O)(=O)N1Cc1cn(CCC2OCCCO2)nn1	none (no result: DAX1 inh-2)
O=C(C=Cc1cccc(O)c1)c1ccccc1O	hgDAF-12 ag 12.4
CC(C)CN1CN2Cc3cc(F)ccc3C2CS1(=O)=O (centres undefined)	none (no result: DAX1 inh-2)
CC1=NN(C(N)=S)C(=O)C1N=Nc1ccccc1 (centres undefined)	none
O=C(COc1ccc(Br)cc1)Nc1ccccc1N1CCCC1	ssDAF-12 act 1.4
CN1CCN(C(=O)c2cc(=O)c3cc(Cl)cc(Cl)c3o2)CC1	ssDAF-12 act 2.0
COc1ccc(C(C)=O)cc1CSc1nnc(Nc2c(C)cccc2C)s1	DAX1 inh-2 4.6
Cc1ccc(Nc2c(-c3ccc(C)o3)nc3cnccn23)cc1	hgDAF-12 ag 12
COc1ccc(/C=N/OC(=O)Nc2ccccc2OC)cc1	hgDAF-12 ag 11.8
O=S1(=O)CC2c3ccc(F)cc3CN2CN1C1CCCC1 (centres undefined)	ssDAF-12 act 1.0 (no result: DAX1 inh-2)
CC(=O)OC12CCCN(C1)/C(=C/c1cccc(N(C)C)c1)C2 (centres undefined)	none (no result: DAX1 inh-2)
CN(C)c1ccc(Nc2ccc([N+](=O)[O-])cn2)cc1	DAX1 inh-2 5.4
COc1ccc(C2=NOC(CN3C(=O)c4ccccc4S3(=O)=O)C2)cc1 (centres undefined)	hgDAF-12 ag 12
CCc1ccc(NC(=O)C(=O)NCC2CCCO2)cc1 (centres undefined)	DAX1 inh-1 4.3, DAX1 inh-2 4.6
COC(=O)c1ccc(-c2ccc(F)cc2)nc1C	hgDAF-12 ag 11.9
O=C(CSc1nnc(-c2cccs2)o1)N1CCCCC1	hgDAF-12 ag 12.0
O=C(Nc1ccc(F)cc1)c1nc[nH]c1C(=O)Nc1ccccc1[N+](=O)[O-]	none
O=C(CN1CCC(NC(=O)C2CC2)CC1)Nc1cccc(F)c1	ssDAF-12 act 0.9
CCN(CC)c1ccc(C(=O)Nc2ccccc2)cc1[N+](=O)[O-]	hgDAF-12 ag 12
CC(=O)OCC(COC(C)=O)(CN1C(=O)c2ccccc2C1=O)CN1C(=O)c2ccccc2C1=O	none (no result: DAX1 inh-2)
CCc1cc(=O)oc2cc(OC(C)C(=O)NCC3CCC(C(=O)O)CC3)c(Cl)cc12 (centres undefined)	DAX1 inh-2 5.9
CCn1c(SCC(=O)Nc2cccc(NC(C)=O)c2)nc2c([nH]c3ccccc32)c1=O	ssDAF-12 act 1.1
CCCN1CCC(=O)N(CCOc2ccccc2)CC1	none
COC(=O)CCCCCCCCC(=O)Nc1nc2ccccc2s1	none
C#CCN(C(=O)c1cc(COc2ccc(C)c(C)c2)on1)C1CCCCC1	none
CCOc1ccc(NC(=O)Cc2ccccc2)c([N+](=O)[O-])c1	none
O=S(=O)(Nc1cccc(S(=O)(=O)N2CCCCC2)c1)c1ccccc1F	none
O=C(Nc1nnc(C(F)(F)F)s1)c1cccnc1	hcDAF12 agonist 5.6
COc1ccccc1C(=O)N1CCN(C(=O)[C@H]2O[C@@H](n3cnc(C(N)=O)n3)[C@H](O)[C@@H]2O)CC1	none (no result: DAX1 inh-2)
O=C(COC(=O)c1ccc(Sc2ncn[nH]2)c([N+](=O)[O-])c1)Nc1ccc(Cl)c(Cl)c1	none (no result: DAX1 inh-2)
